# GPR151 activ – activates the human receptor GPR151; Q8TDV0; PathHunter beta-arrestin GPR151 cells, luminescence; activation, % at 11.2 µM; 650,000 compounds, 1% hits; in the data active = activation above about 4.9%;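 also: 0% = median of compound wells and 100% = cells with positive control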
# Target sequence (Q8TDV0 whole entry, looked up): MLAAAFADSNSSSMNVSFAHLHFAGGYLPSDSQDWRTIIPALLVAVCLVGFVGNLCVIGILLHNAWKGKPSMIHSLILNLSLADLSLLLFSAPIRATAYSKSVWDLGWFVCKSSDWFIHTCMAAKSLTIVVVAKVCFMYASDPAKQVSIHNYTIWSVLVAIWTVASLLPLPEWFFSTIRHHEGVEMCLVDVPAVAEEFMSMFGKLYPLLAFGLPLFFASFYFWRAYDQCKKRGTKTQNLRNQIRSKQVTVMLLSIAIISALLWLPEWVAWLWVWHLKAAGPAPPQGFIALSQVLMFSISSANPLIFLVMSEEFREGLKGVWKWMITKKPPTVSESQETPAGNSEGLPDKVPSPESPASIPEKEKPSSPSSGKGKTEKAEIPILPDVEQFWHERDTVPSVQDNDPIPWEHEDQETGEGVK
# TEAD-YAP block – TEAD-YAP interaction inhibition | inhibition, % at 9.12 µM | 640,000 compounds, 1.4% hits | HEK-TIYL cells, TEAD-Gal4/YAP UAS-luciferase luminescence; in the data active = inhibition above about 32%;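 also: 0% = median of test compound wells and 100% = reference inhibitor wells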
# MITF inh – inhibitors of human MITF; O75030; AlphaScreen MITF homodimerization, bead proximity signal; inhibition, % at 2.6 µM; 650,000 compounds, 0.91% hits; in the data active = inhibition above about 50%;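 also: 0% = vehicle wells with protein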
# FBW7 activator – human FBW7 E3 ligase activation, primary screen; AlphaScreen FBW7–phospho-cyclin E peptide binding, activator screen; 650,000 compounds, 0.13% hits; AID 1259310; Q969H0; normalized activity (activation), % at 26.1 µM; in the data active = normalized activity above about 1.9%;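 also: purified mutant Fbw7 with reduced substrate affinity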
# GPR151 conf act – confirmation of human GPR151 activators; shares compounds with GPR151 activ; GPR151 PathHunter beta-arrestin cells, luminescence, 90 min; % of EA-reagent control over plate median; activation, % at 11.2 µM; 6,700 tested, under 10 active; AID 1508609;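 active = mean percent activation across replicates above the confirmation screen cutoff of 4.91%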
# GPR119 ag – counter-screen for GPR151 activators: effect on human GPR119; GPR119 PathHunter beta-arrestin cells, luminescence, 90 min; 0 = compound-well median, 100 = enzyme-acceptor control; shares compounds with GPR151 activ; 6,700 compounds, 0.3% hits; activation, % at 11.2 µM;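 active = mean percent activation in the counterscreen above 29.09%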;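 also: counterscreen on off-target GPR119 to flag nonselective hits from the GPR151 activator screen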
# * hit, by the source's call; nt = not tested or not shown; ! = not confirmed by another sample. In the library only some 3.5% were active in any assay of this set; here they are far more common.
SMILES,GPR151 activ,TEAD-YAP block,MITF inh,FBW7 activator,GPR151 conf act,GPR119 ag
Cc1ccc(N2CC(C(=O)Nc3ccccc3C(N)=O)CC2=O)cc1 (stereo not drawn),-0.6,2.9,14.6,-0.1,nt,nt
CCCCNC(=O)NS(=O)(=O)c1ccc(C)cc1,6.1*!,-0.4,14.8,0.3,0.5,1.7
Cc1nc(NS(C)(=O)=O)sc1C(=O)O,5.0*,8.3,10.9,0.0,0.3,4.8
Cc1cc(OCC(=O)NCc2nc(-c3ccccc3)no2)cc(C)c1Br,10.9*,7.8,7.8,0.0,-0.4,-4.7
O=C(OCC(=O)C12CC3CC(CC(C3)C1)C2)C1COc2ccccc2O1 (stereo not drawn),0.9,5.1,4.5,0.3,nt,nt
COc1ccc(NC(=O)c2cn(-c3ccc(Cl)cc3)c(=O)c3ccccc23)c(OC)c1,-1.4,-0.8,8.4,0.8,nt,nt
COc1ccccc1N/N=C(\C)c1ccc([N+](=O)[O-])o1,5.7*,20.9,4.8,-0.2,0.6,4.9
Cc1ccc2c(c1)C(=O)CC1(CCN(C(=O)OC(C)(C)C)CC1)O2,-0.3,15.9,-12.6,0.0,nt,nt
COc1ccc(NC(C)C(=O)N/N=C/c2ccccc2Cl)cc1 (stereo not drawn),7.3*,6.3,16.7,0.2,-0.2,-6.8
Cc1cccc(NCC(=O)N/N=C/c2ccccc2O)c1,7.2*,0.6,9.8,0.4,1.7,3.8
CC(C)CCOc1ccc(/C=N/n2cnnc2)cc1,0.2,1.3,-1.3,0.1,nt,nt
Cc1cc(NCCN2CCOCC2)nc(Nc2ccc(N3CCOCC3)cc2)n1,0.2,9.4,2.3,0.0,nt,nt
CCCCCCNc1nc(NCc2ccco2)nc(OCC)n1,-0.6,-5.3,-4.2,-0.1,nt,nt
CCOc1ccc(/C=N/NC(=O)C(O)c2ccccc2)c(O)c1 (stereo not drawn),5.8*,-5.9,9.2,-0.3,1.1,6.1
O=C1CCCN1CCn1cnc2c(NCCN3CCOCC3)nc(Nc3nccc4ccccc34)nc21,5.3*,-2.7,6.1,-0.1,0.4,-7.4
O=C(NCc1ccco1)/C(=C/c1ccc(Cl)cc1)NC(=O)c1ccco1,5.7*,-1.9,0.8,0.0,0.4,2.9
Cc1cc(=O)[nH]c(NCCc2ccccc2)n1,0.3,8.0,6.4,-0.2,nt,nt
COc1ccc(C(=O)N2CCN(CCNC(=O)C(=O)Nc3ccccc3)CC2)cc1,-1.4,-10.5,-14.9,-0.1,nt,nt
CCCCc1ccc(C2=N/C(=C\c3ccccc3)C(=O)O2)cc1,6.4*,-1.8,0.9,0.0,-0.5,-10.0
Oc1ccccc1-c1csc(Nc2ccccn2)n1,7.6*,-79.5,-8.0,-0.1,-2.0,-14.5
NC(=O)c1ccc(N=Cc2cc(Br)ccc2O)cc1,2.3,-3.0,-5.5,-0.1,nt,nt
CC1(C)CC(=O)C2=C(C1)OC1=C(C(=O)CC(C)(C)C1)C2c1cc(C(C)(C)C)c(O)c(C(C)(C)C)c1,0.9,-0.3,7.8,0.2,nt,nt
CC(/C=C/c1ccc(N(C)C)cc1)=C\C(=O)O,-0.1,24.4,9.1,0.0,nt,nt
O=S(=O)(NCc1cccs1)c1ccc(-c2ccc(S(=O)(=O)NCc3cccs3)cc2)cc1,0.2,4.2,-4.5,0.1,nt,nt
Cc1ccc(S(=O)(=O)N(C)CC(=O)OCc2cc([N+](=O)[O-])cc3c2OCOC3)cc1,8.1*,8.5,4.5,0.0,0.0,-1.9
SMILES,GPR151 activ,TEAD-YAP block,MITF inh,FBW7 activator,GPR151 conf act,GPR119 ag
O=[N+]([O-])c1ccc(Cc2nnc(-c3ccccc3Cl)o2)cc1,0.7,27.0,-0.4,-0.3,nt,nt
COc1cccc2cc(C(=O)Nc3ccccc3[N+](=O)[O-])c(=O)oc12,12.9*,-17.2,11.4,0.0,0.1,12.9
Cc1csc2nc(-c3ccc(Cl)cc3Cl)cn12,1.5,-67.8,-2.4,-0.2,nt,nt
CCCN1CCN(C(=S)NCCc2ccc(OC)c(OC)c2)CC1,5.5*,0.9,5.4,0.0,0.3,-3.9
O=C(NC1CCCCC1)c1ccc(F)c(F)c1,5.8*,8.0,-10.5,0.1,0.1,-17.8
O=C(Nc1ccc(Oc2ccccc2)cc1)C1C2C=CC3(O2)C1C(=O)N(CCN1CCCCCC1)C3C(=O)NC1CCCCC1 (stereo not drawn),0.3,-0.6,-22.2,-0.2,nt,nt
CC1=C(C)/C(=N/OC(=O)c2ccc(C)cc2)C=CC1=O,7.0*,-1.9,2.0,0.0,-0.1,11.6
CCC(C)N(C(=O)c1csnn1)C(C(=O)NCc1ccc(F)cc1)c1ccco1 (stereo not drawn),7.2*,-11.1,-4.7,1.0,1.0,3.5
Cc1ccc(-c2csc(C(C#N)=C3CCCCC3)n2)cc1,5.4*,-62.2,2.4,-0.1,-0.3,-10.4
CN(CC(=O)Nc1ccccc1F)S(=O)(=O)c1cccc2cnccc12,5.4*,37.1*,6.4,0.0,-0.2,-6.5
COc1ccc(OC)c(CN2CCN(S(=O)(=O)c3ccccc3)CC2)c1,-1.1,-4.3,13.8,0.1,nt,nt
Cn1c(/C=C/c2ccccc2)c([N+](=O)[O-])c(=O)n(C)c1=O,-0.5,25.2,-5.7,-0.4,nt,nt
Clc1ccccc1C(c1ccccc1)(c1ccccc1)n1ccnc1,6.9*!,-0.4,-14.1,0.1,1.5,-11.7
CCOC(=O)c1c(NC(=O)COc2c(F)c(F)cc(F)c2F)sc2c1CCCC2,5.0*,7.5,13.3,1.2,0.7,8.6
O=C(Nc1cccc(Br)c1)Nc1nnc(N2CCCCCC2)s1,0.0,-6.8,0.5,0.1,nt,nt
CN(Cc1ccccc1)C(=O)CCC1CCN(C(=O)c2cc[n+]([O-])cc2)CC1,5.6*,0.4,13.6,0.4,0.6,6.0
O=C(O)c1cccc(NS(=O)(=O)c2cccc(C(=O)Nc3cccc([N+](=O)[O-])c3)c2)c1,0.2,17.4,1.1,-0.1,nt,nt
NC(Cc1cc(I)c(Oc2ccc(O)c(I)c2)c(I)c1)C(=O)O (stereo not drawn),6.4*,9.5,2.3,0.1,0.4,1.5
O=C(C[n+]1cccc2ccccc21)c1ccc(Br)cc1,15.3*,-2.1,-5.1,-0.1,-0.2,-2.0
CC(=O)c1c(C)[nH]c(C(=O)COc2cc(C)cc(C)c2)c1C,5.6*,6.9,7.5,0.0,1.3,1.8
Cc1nnc(NC(=O)CN2CCC(O)(c3ccc(F)cc3)CC2)s1,6.8*,1.5,-2.3,-0.1,-0.2,6.2
Cc1cnc(C(=O)N2CCCC(c3nc(C)ncc3-c3ccncc3)C2)cn1 (stereo not drawn),-1.2,-17.8,14.0,0.3,nt,nt
CC(=O)OC(C(=O)NCc1ccco1)c1ccncc1 (stereo not drawn),11.0*,-5.2,-2.8,-0.2,1.7,5.5

# High-throughput results deposited in PubChem BioAssay by The Scripps Research Institute Molecular Screening Center.
